About 750 (31%) of roughly 2,400 compounds were called active. This is one part of the list. A number with no mark means an inactive call.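 The calls were made as follows: active = median signal gain over dofetilide-blocked control wells reaching their mean plus 3 SD, so readout 1 at least 0; inactive = the rest.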

Consider 52 compounds from PubChem BioAssay AID1835 (Johns Hopkins Ion Channel Center, 2009).

The target of the experiment is Voltage-gated inwardly rectifying potassium channel KCNH2 (Homo sapiens) (UniProt Q12809). As to the kind of experiment: hERG protection against dofetilide inhibition, confirmation, cell-based, thallium flux, duplicate retest, dofetilide IC70 (AID 1835). The note with it: hERG cell line, FluxOR thallium flux, dofetilide-blocked; at 10 µM; active compounds read high. On the technique in general: The hERG channel carries a current that helps repolarise heart muscle cells.
Voltage-gated inwardly rectifying potassium channel KCNH2 (Homo sapiens), sequence (Q12809 whole entry, looked up): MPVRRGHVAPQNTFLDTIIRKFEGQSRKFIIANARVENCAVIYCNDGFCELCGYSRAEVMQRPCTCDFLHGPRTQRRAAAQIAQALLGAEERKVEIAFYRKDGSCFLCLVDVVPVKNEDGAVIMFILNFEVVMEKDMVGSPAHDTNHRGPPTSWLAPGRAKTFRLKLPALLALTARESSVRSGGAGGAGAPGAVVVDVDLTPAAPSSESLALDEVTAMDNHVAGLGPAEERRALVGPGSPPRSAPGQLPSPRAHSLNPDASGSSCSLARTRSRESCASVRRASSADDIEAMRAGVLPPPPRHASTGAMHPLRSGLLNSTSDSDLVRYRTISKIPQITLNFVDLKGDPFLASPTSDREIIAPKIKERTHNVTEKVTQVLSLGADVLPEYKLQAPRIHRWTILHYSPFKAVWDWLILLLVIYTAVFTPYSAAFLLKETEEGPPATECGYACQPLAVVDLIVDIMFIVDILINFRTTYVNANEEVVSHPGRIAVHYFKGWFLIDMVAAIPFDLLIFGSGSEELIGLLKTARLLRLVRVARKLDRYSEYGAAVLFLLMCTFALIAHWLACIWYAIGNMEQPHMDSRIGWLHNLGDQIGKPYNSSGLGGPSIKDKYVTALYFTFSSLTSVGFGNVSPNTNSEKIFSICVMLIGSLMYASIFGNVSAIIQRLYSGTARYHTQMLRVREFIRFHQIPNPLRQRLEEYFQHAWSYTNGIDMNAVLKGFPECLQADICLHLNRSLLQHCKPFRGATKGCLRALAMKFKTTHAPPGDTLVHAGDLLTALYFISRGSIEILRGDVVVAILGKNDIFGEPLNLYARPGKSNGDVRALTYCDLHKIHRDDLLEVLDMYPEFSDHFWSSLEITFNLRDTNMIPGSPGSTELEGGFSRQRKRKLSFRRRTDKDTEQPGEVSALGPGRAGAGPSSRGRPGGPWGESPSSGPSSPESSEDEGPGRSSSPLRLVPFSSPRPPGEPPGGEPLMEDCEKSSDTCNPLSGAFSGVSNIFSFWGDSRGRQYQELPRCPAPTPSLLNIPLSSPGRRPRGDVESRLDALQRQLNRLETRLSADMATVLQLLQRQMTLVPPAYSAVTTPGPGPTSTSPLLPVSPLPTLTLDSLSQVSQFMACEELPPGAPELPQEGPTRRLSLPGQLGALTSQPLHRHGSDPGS
For `CCC1=NN(C(=O)c2ccc(Cl)cc2)C(O)(c2ccc(C)cc2)C1` (configuration not stated), the activity increase over dofetilide control, less the hit threshold is -14%.
The result for `CCC1CCCCN1C(=S)NC(=O)c1cccs1` (configuration not stated) reads 4% (active); that for `CCOC(=O)N1CCN(C(=O)CSc2nc3c([nH]c4ccccc43)c(=O)n2CC)CC1`, 0%; that for `CCCCCCc1cc2cc(-c3nnc(-c4ccccc4)o3)c(=O)oc2cc1O`, -13%.
The result for `CN1C(=O)NC(c2cccc([N+](=O)[O-])c2)C2=C1CC(C)(C)CC2=O` (configuration not stated) reads -14%; that for `N=C1SCC(=O)N1c1ncc(Cc2ccccc2Cl)s1`, -9%.
Regarding `Cc1ccc(C(=O)NC2CCC(C)CC2)o1` (configuration not stated), the activity increase over dofetilide control, less the hit threshold is -23%.
As to `O=C(OCc1ccccc1)C1=NNC2C(=O)N(c3ccc(Br)cc3)C(=O)C12` (configuration not stated), the activity increase over dofetilide control, less the hit threshold was -2%.
Turning to `Cc1cccc(N=Cc2cc(Br)cc(Cl)c2O)c1`, the activity increase over dofetilide control, less the hit threshold is 5% (active).
For the compound `O=C(NC(=S)Nc1nc2ccc(F)cc2s1)c1ccco1`, the activity increase over dofetilide control, less the hit threshold was 65% (active).
On to `C=CCNC(=O)COc1ccc(Oc2ccccc2)cc1`, for which the activity increase over dofetilide control, less the hit threshold was -6%.
Consider `COC(=O)c1ccc(/C=C/c2ccc3cccc(OC)c3n2)cc1`, for which the activity increase over dofetilide control, less the hit threshold is -7%.
Turning to `O=C(CN1C(=O)S/C(=C\c2cccs2)C1=O)Nc1ccc(C(=O)O)c(O)c1`, the activity increase over dofetilide control, less the hit threshold was 12% (active).
Regarding `O=C(COC(=O)c1cc(Br)ccc1O)Nc1cccnc1Cl`, the activity increase over dofetilide control, less the hit threshold is -14%.
With `CCOC(=O)CC(=O)CSc1nc2c(C)c(C)ccc2cc1C`, the activity increase over dofetilide control, less the hit threshold was -7%.
Take `CN1C(=O)CSc2ccc(NC(=O)N3CCc4ccccc43)cc21`: the activity increase over dofetilide control, less the hit threshold is -10%.
As to `CCOC(=O)c1c(NC(=O)/C=C/c2ccco2)sc(C)c1C`, the activity increase over dofetilide control, less the hit threshold was -14%.
Consider `Cc1cc(NC(=O)CSc2ccc(-c3ccc(F)cc3)nn2)no1`, for which the activity increase over dofetilide control, less the hit threshold is -12%.
For the compound `O=c1[nH]c(C(Cl)(Cl)Cl)nc2ccc3ccccc3c12`, the activity increase over dofetilide control, less the hit threshold is 4% (active).
For the compound `COc1ccc(-c2cc(C(F)(F)F)nc(N3CCCCC3)n2)cc1OC`, the activity increase over dofetilide control, less the hit threshold is -19%.
Turning to `O=C(CCC(=O)N1CCN(S(=O)(=O)c2ccccc2)CC1)c1cccs1`, the activity increase over dofetilide control, less the hit threshold is -14%.
For the compound `CC(C)OC(=O)C1CC(C)(O)C(=O)C(C(=O)OC(C)C)C1c1ccc([N+](=O)[O-])cc1` (configuration not stated), the activity increase over dofetilide control, less the hit threshold is -22%.
With `COc1ccc(Cl)cc1N(C)C(=O)CCNC(=O)Cn1cnc2ccccc2c1=O`, the activity increase over dofetilide control, less the hit threshold is -11%.
`Cc1cc(C)c2nc(NC(=O)CN3C(=O)NC4(CCCC4)C3=O)sc2c1`: the activity increase over dofetilide control, less the hit threshold is -10%.
On to `COCC(=O)N(Cc1ccco1)c1nnc(C2CCOC2)s1` (configuration not stated), for which the activity increase over dofetilide control, less the hit threshold is -19%.
To `Cc1cc(=O)oc2c3c(cc(OCC(=O)N[C@@H](Cc4ccccc4)C(=O)O)c12)OC(C)(C)CC3` belongs -3%; to `COc1ccc(-c2cc(C(=O)Nc3ccccc3SC)no2)cc1`, -2%.
As to `COc1ccc(CS(=O)(=O)CC2(O)CCN(C(=O)c3cccc(C(F)(F)F)c3)CC2)cc1`, the activity increase over dofetilide control, less the hit threshold was -27%.
Consider `COc1cccc(-n2nc(C(=O)O)c3ccccc3c2=O)c1`, for which the activity increase over dofetilide control, less the hit threshold is 11% (active).
With `COc1ccc(NC(=O)C2CC3CCC2C3)c(OC)c1` (configuration not stated), the activity increase over dofetilide control, less the hit threshold was -8%.
The result for `CNC(=O)CSc1nnc(-c2ccco2)n1-c1ccc(C)cc1` reads -10%.
Regarding `CS(=O)(=O)N1CCN(c2ccccc2NC(=O)Nc2cccc(Cl)c2)CC1`, the activity increase over dofetilide control, less the hit threshold is -16%.
To `CSc1nsc(SCC(=O)Nc2ccccc2C(=O)O)n1` belongs 2% (active); to `O=c1c2ccccc2nc(-c2cccc(Cl)c2)n1O`, 39% (active).
Take `COc1cc(/C=C/C(=O)N[C@@H](Cc2c[nH]c3ccccc23)C(=O)O)ccc1O`: the activity increase over dofetilide control, less the hit threshold was -8%.
With `CCOC(=O)c1sc(NC(=S)NC(=O)c2ccccc2)nc1C`, the activity increase over dofetilide control, less the hit threshold was 36% (active).
To `N#Cc1c2n(c3c(=O)n(Cc4ccc(Cl)cc4)cnc13)CCCC2` belongs -14%.
Consider `C/C(=N\NC(=O)CSc1nc2ccccc2o1)c1ccc(O)cc1`, for which the activity increase over dofetilide control, less the hit threshold was -15%.
The result for `O=C(NC(=S)N1CCN(c2ccccc2)CC1)c1ccccc1` reads 16% (active); that for `COc1cccc(C(=O)NNC(=O)C(=O)Nc2cccc3ccccc23)c1`, 52% (active); that for `Fc1ccc(N2CCN(c3ccc4c(C(F)(F)F)cc(C(F)(F)F)nc4n3)CC2)cc1`, -8%.
To `CCOC(=O)C(C)Sc1nc2c(c(-c3cccs3)c1C#N)CCC2` (configuration not stated) belongs 1% (active).
The result for `CCC(C)N(C(=O)CSc1nnc(NC(C)C)s1)C1CCS(=O)(=O)C1` (configuration not stated) reads -11%; that for `Cc1onc(-c2ccccc2)c1C(=O)NC(=S)Nc1sc2c(c1C#N)CCC(C)C2` (configuration not stated), 24% (active).
On to `CCC(NS(=O)(=O)c1cn(C)nc1C)c1ccccc1` (configuration not stated), for which the activity increase over dofetilide control, less the hit threshold was -8%.
As to `CC1CCC(n2c(=S)[nH]c3ccccc3c2=O)CC1` (configuration not stated), the activity increase over dofetilide control, less the hit threshold was 22% (active).
In the case of `Cc1ccc(NC(=S)NC(=O)c2sc3ccccc3c2Cl)c(C(=O)O)c1`, the activity increase over dofetilide control, less the hit threshold is -1%.
To `Cc1cccc(NC(=O)COc2coc(CN3CCN(c4ccccc4)CC3)cc2=O)c1` belongs -18%; to `CN(C)Cc1c(C(=O)N/N=C/c2ccccc2OCc2c(F)cccc2Cl)nnn1-c1nonc1N`, 40% (active); to `O=C(O)Cc1sc(-c2ccc(Cl)cc2)nc1-c1ccccc1`, -10%.
Take `O=C(NC(=S)NCc1ccccc1)c1ccc(Br)o1`: the activity increase over dofetilide control, less the hit threshold was 91% (active).
On to `CN(c1ccccc1)S(=O)(=O)c1ccc(Cl)c(C(=O)Nc2nn[nH]n2)c1`, for which the activity increase over dofetilide control, less the hit threshold was -4%.
